Results on four compounds are retold here after PubChem BioAssay (Tox21).

Assay [1] can be described thus: Nuclear factor erythroid 2-related factor 2/antioxidant responsive element (Nrf2/ARE) small molecule agonists: qHTS cell viability counter screen in human keratinocytes (AID 1919968; active = well fitted curve in the direction sought with a large enough effect in the repeat runs; an effect the other way counts as inactive or inconclusive; also: nearly all actives have a fitted effect of over 55% in size). The method, boiled down: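 Stably transfected HaCaT (KeratinoSens), 1,500/well. Test agents in DMSO were applied for 23 h, 37 C/5% CO2. CellTiter-Fluor was incubated 1 h before the fluorescence read.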
(In qHTS, concentration-response curves come from the screen itself.)

The nature of assay [2]: Nuclear factor erythroid 2-related factor 2/antioxidant responsive element (Nrf2/ARE) small molecule agonists: luciferase reporter gene qHTS assay in human keratinocytes (AID 1919969). Also: nearly all actives have a fitted effect of over 35% in size.
For assay [3], the target named is Gonadotropin-releasing hormone receptor (Homo sapiens) (UniProt P30968). The assay is described as follows: Human gonadotropin-releasing hormone receptor (GnRHR) small molecule agonists, calcium flux assay in GnRHR-HEK293 cells (AID 1920063). Also: nearly all actives have a fitted effect of over 35% in size. In outline:
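Stable human GnRHR HEK293 line. 18 h plating, then calcium dye for 1 h at 37 C. Agonist-mode compound addition from DMSO stocks; fluorescence monitored 3 min.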
(A change in cytosolic calcium serves as a functional read-out for many receptors and channels.)

Assay [4] has as its target KiSS-1 receptor (Homo sapiens) (UniProt Q969F8). The experiment in a line: Human kisspeptin (KISS1R) small molecule agonists, calcium flux assay in KISS1R-HEK293 cells (AID 1920064; active = well fitted curve in the direction sought with a large enough effect in the repeat runs; an effect the other way counts as inactive or inconclusive). The method, boiled down: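 After overnight (18 h) culture at 37 C/5% CO2, human KISS1R-HEK293 cells received calcium dye for 1 h, then test compound; emission at 540 nm (excitation 480 nm) was tracked for 3 min.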

Assay [5] is described as follows: G protein-coupled receptor (GPCR) small molecule agonists, calcium flux assay: HEK293 wild type cell line counter screen (AID 1920065). The method, boiled down:
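Following 18 h incubation at 37 C/5% CO2, plates got calcium dye for 1 h; compounds, ATP or DMSO were then pinned in and fluorescence followed kinetically (480/540 nm).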

A short description of assay [6]: p53 small molecule agonists, cell-based qHTS assay with human liver microsomes (AID 1963577). In outline: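 In this qHTS, p53 response-element beta-lactamase cells receive test compound together with a microsome/NADPH activating system (0.5 mg/mL final each) and are incubated 16 h at 37 C before LiveBLAzer fluorescence detection.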
Assay [7] can be described thus: p53 small molecule agonists, cell-based qHTS assay with rat liver microsomes (AID 1963578). The method, boiled down: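 Agonist mode in p53RE-bla reporter cells, with compounds co-incubated 16 h at 37 C alongside 0.5 mg/mL rat liver microsomes and 0.5 mg/mL NADPH (final), followed by a 2 h LiveBLAzer detection step.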
Assay [8] is described as follows: p53 small molecule agonists, cell-based qHTS assay with human liver microsomes: qHTS cell viability counter screen (AID 1963579). Also: nearly all actives have a fitted effect of over 45% in size. The method, boiled down: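 Metabolically activated exposure: compounds, human liver microsomes and NADPH (0.5 mg/mL final apiece) were added to p53RE-bla cells seeded 5 h earlier, left 16 h at 37 C, and then assessed for viability by CellTiter-Glo luminescence.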

The nature of assay [9]: p53 small molecule agonists, cell-based qHTS assay with rat liver microsomes: qHTS cell viability counter screen (AID 1963580). Also: nearly all actives have a fitted effect of over 45% in size. In outline:
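Counter screen for cytotoxicity under metabolic activation: rat liver microsomes and NADPH, 0.5 mg/mL final each, added with compounds to p53RE-bla HCT-116 cells; 16 h at 37 C, then ATP luminescence read.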

Assay [10] is described as follows: p53 small molecule agonists, cell-based qHTS assay: qHTS cell viability counter screen (AID 1963581). Also: nearly all actives have a fitted effect of over 45% in size. In outline: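 qHTS counter screen: 16 h compound exposure at 37 C of p53RE-bla HCT-116 cells (4,000 per well, seeded 5 h prior), cell viability by ATP luminescence.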
A short description of assay [11]: p53 small molecule agonists, cell-based qHTS assay (AID 1963582; active = well fitted activation curve with a large enough effect in the signal ratio in the repeat runs, not every such curve was filed as active; the % refers to the signal ratio). The method, boiled down: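 Measured: fluorescence from cleaved LiveBLAzer substrate. System: p53RE-bla cells, 16 h compound treatment at 37 C, 2 h substrate step at room temperature.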
Assay [12] has as its target 5-hydroxytryptamine receptor 2A (Homo sapiens) (UniProt P28223). The experiment in a line: 5-hydroxytryptamine receptor 2A (HTR2A) small molecule antagonists, cell-based qHTS assay (AID 1963586). Also: nearly all actives have a fitted effect of over 45% in size. The method, boiled down: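 CHO cells stably expressing human HTR2A were plated for 18 h at 37 C, then loaded with calcium dye for 1 h. Compounds were preincubated 5 min at room temperature before DOI (4 nM solution) was added. Kinetic fluorescence was read for 3 min.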

Assay [13] has the same target. The assay is described as follows: 5-hydroxytryptamine receptor 2A (HTR2A) small molecule agonists, cell-based qHTS assay (AID 1963587). Also: nearly all actives have a fitted effect of over 30% in size. In outline: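 HTR2A-CHO cells, plated 18 h at 37 C/5% CO2, dye-loaded 1 h at 37 C; compounds in DMSO added by pin tool (agonist mode). Intracellular calcium flux read as kinetic fluorescence on FDSS over 2 min at 1 s intervals.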

Assay [14] deals with Muscarinic acetylcholine receptor M1 (Homo sapiens) (UniProt P11229). The assay is described as follows: Cholinergic receptor muscarinic 1 (CHRM1) small molecule antagonists, cell-based qHTS assay (AID 1963588). Also: nearly all actives have a fitted effect of over 40% in size. Also: potency is read from the fitted curve at half-maximal effect. The method, boiled down:
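Compounds were tested at 15 concentrations in three independent runs. Dye-loaded CHRM1-CHO cells were exposed 5 min at room temperature before stimulation by acetylcholine added at 50nM. Intracellular calcium was read kinetically on FDSS for 3 min.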

Assay [15] has the same target. The experiment in a line: Cholinergic receptor muscarinic 1 (CHRM1) small molecule agonists, cell-based qHTS assay (AID 1963589). Also: nearly all actives have a fitted effect of over 35% in size. In outline:
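Kinetic fluorescence (1 s intervals) of calcium-sensitive dye in human M1 CHO cells after compound addition; cells pre-incubated 18 h at 37 C/5% CO2 and dye-loaded 1 h.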

The nature of assay [16]: cAMP Responsive Elements (CRE) small molecule agonists, cell-based qHTS assay (AID 1963590). In outline:
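Test agents in DMSO were incubated 3 h at 37 C/5% CO2 with CRE-bla HEK 293T cells seeded 18 h earlier; LiveBLAzer B/G FRET substrate was added and read after 2 h at room temperature.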

Assay [17] can be described thus: cAMP Responsive Elements (CRE) small molecule antagonists, cell-based qHTS assay (AID 1963591; active = well fitted inhibition curve with a large enough effect in the signal ratio in the repeat runs, not every such curve was filed as active; the % refers to the signal ratio). In outline:
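Reporter line CRE-bla HEK 293T in dialyzed-FBS DMEM; cells preincubated 18 h, treated 3 h with compound plus NKH477 (0.25 uM final); LiveBLAzer FRET, 2 h RT.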

The target in assay [18] is Beta-2 adrenergic receptor (Homo sapiens) (UniProt P07550). The assay is described as follows: Adrenergic beta2 receptor (ADRB2) small molecule antagonists, cell-based qHTS assay (AID 1963592). Also: series mostly up to about 92 µM; nearly all actives have a fitted effect of over 50% in size. The method, boiled down: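 Assay format: CHO-ADRB2 cells, 18-20hr seeding at 37C/5% CO2, then compound plus 1nM isoproterenol agonist mix for 0.5hr RT. Homogeneous time-resolved fluorescence cAMP detection after 1hr, expressed as 665/615 nm ratio.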

For assay [19], the target named is D(2) dopamine receptor (Homo sapiens) (UniProt P14416). The assay is described as follows: Dopamine D2 receptor (DRD2) small molecule agonists, cell-based qHTS assay (AID 1963594). Also: nearly all actives have a fitted effect of over 35% in size. The method, boiled down:
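HEK293 cells stably expressing DRD2 were cultured 24 h at 37 C, then given Ro20-1724 (0.1 mM final) and compounds for 10 min at room temperature. NKH477 (200nM) was then added for 30 min. cAMP was read by HTRF.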

Molecules are shown by their SMILES. Values without a mark were called inactive. Inconclusive results are not listed. Active and inactive are the calls of the source. Unless noted, calls follow the shape of the full dose curve.

Chain of D(2) dopamine receptor (Homo sapiens) (P14416 whole entry, looked up): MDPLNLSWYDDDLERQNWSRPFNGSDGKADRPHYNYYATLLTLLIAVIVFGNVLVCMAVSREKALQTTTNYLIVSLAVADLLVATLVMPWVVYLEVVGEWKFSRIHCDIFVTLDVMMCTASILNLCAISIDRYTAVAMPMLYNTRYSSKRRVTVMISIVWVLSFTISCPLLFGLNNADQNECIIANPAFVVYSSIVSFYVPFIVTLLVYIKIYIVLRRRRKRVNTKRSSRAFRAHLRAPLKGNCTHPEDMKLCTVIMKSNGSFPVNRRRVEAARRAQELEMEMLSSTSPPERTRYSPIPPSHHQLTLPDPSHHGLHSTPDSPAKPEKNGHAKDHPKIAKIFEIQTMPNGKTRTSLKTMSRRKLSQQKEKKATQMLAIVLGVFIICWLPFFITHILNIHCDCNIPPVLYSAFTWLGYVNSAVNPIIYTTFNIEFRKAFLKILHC
Chain of Beta-2 adrenergic receptor (Homo sapiens) (P07550 whole entry, looked up): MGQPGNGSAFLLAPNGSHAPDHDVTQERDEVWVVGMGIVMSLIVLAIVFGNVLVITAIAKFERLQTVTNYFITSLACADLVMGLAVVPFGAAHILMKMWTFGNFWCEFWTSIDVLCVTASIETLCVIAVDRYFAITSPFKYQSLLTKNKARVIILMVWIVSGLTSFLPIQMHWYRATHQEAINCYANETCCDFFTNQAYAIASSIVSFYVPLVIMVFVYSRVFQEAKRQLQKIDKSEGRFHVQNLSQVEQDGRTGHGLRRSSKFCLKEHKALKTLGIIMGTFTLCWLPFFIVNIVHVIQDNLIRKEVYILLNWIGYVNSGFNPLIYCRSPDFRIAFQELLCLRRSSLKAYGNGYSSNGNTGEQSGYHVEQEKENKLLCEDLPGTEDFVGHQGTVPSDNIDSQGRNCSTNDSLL
Chain of KiSS-1 receptor (Homo sapiens) (Q969F8 whole entry, looked up): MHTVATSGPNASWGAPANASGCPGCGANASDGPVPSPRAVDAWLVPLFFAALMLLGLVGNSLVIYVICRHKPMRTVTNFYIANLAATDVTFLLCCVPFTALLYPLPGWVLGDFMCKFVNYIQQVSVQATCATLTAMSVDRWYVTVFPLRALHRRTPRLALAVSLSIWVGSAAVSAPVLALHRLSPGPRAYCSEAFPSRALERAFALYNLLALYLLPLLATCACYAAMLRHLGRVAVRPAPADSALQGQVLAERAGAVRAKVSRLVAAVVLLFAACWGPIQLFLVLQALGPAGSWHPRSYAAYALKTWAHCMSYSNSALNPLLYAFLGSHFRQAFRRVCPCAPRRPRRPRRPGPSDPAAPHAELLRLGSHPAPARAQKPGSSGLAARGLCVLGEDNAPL
Chain of 5-hydroxytryptamine receptor 2A (Homo sapiens) (P28223 whole entry, looked up): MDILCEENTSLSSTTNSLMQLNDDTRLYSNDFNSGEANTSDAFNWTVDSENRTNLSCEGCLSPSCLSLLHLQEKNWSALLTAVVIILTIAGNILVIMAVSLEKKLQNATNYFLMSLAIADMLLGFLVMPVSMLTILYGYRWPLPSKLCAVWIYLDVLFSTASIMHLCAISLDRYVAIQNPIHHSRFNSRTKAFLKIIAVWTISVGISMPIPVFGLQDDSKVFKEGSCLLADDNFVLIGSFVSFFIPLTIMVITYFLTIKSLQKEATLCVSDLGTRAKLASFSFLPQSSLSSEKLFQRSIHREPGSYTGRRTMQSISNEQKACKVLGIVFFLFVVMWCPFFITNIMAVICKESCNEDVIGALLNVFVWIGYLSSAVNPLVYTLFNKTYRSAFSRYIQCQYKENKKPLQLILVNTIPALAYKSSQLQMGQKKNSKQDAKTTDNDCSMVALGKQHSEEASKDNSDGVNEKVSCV
Chain of Gonadotropin-releasing hormone receptor (Homo sapiens) (P30968 whole entry, looked up): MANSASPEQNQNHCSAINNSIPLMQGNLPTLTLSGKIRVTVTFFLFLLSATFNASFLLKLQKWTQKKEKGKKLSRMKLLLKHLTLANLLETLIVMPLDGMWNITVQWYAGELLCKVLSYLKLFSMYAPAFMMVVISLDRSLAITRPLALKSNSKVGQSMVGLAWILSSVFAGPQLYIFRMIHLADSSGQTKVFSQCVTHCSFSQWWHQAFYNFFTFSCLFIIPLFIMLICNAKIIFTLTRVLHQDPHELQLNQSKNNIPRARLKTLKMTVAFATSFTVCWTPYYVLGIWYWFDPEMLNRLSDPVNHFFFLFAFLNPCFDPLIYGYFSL
Chain of Muscarinic acetylcholine receptor M1 (Homo sapiens) (P11229 whole entry, looked up): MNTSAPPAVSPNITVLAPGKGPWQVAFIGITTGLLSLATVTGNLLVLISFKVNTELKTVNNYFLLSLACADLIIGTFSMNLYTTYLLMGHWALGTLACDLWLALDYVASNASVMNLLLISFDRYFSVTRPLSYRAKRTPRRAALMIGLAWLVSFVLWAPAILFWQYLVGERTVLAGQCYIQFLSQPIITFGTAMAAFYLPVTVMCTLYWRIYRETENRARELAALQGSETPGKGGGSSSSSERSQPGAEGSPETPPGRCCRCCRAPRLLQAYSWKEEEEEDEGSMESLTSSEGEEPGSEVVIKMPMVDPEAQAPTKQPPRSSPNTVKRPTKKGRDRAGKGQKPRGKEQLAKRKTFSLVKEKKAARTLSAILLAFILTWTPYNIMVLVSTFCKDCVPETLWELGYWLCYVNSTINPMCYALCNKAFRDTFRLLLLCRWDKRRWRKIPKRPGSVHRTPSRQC

`N#CCc1ccccc1[N+](=O)[O-]`: the Potency entry in assay [1], in [2], in assay [3], in assay [6], in [7] and in assay [8] was “inactive” each time. For the same compound, the Potency entry in assay [9], in assay [10], in assay [11], in assay [12], in assay [13] and in [14] was “inactive” each time. Also, the Potency result in assay [15], in assay [16], in assay [17], in assay [18] and in [19] was “inactive” throughout. The result in assay [4] and in [5] was inactive.

As to `Nc1ccnc(=O)[nH]1`, the Potency entry in assay [1], in assay [2], in assay [3], in [6], in assay [7] and in assay [8] was “inactive” throughout. Further, the Potency entry in [9], in [10], in assay [11], in assay [12], in assay [13] and in assay [14] was “inactive” in each case. Besides, the Potency entry in assay [15], in [16], in [17], in assay [18] and in [19] was “inactive” each time. In addition, the result in assay [4] and in [5] was inactive.

`Cn1c(=O)c2c(ncn2CC(=O)O)n(C)c1=O`: the Potency result in assay [1], in assay [2], in assay [3], in assay [6], in assay [7] and in assay [8] was “inactive” each time. The Potency result in assay [9], in [10], in assay [11], in assay [12], in assay [13] and in assay [14] was “inactive” each time. In addition, the Potency entry in assay [15], in assay [16], in assay [17] and in [18] was “inactive” each time. Moreover, the outcome in assay [4] and in assay [5] was inactive.

In the case of `CCCCCCCCCI`, the Potency result in assay [1], in assay [2], in assay [3], in assay [6], in assay [7] and in assay [8] was “inactive” throughout. Moreover, the Potency result in assay [9], in [10], in assay [11], in assay [12], in assay [13] and in assay [15] was “inactive” each time. The Potency result in assay [16], in assay [17], in assay [18] and in assay [19] was “inactive” in each case. The result in assay [4] and in assay [5] was inactive. Besides, the Potency in assay [14] is 8.55 µM (active).
